{
  "source": "PubChem BioAssay (NCATS)",
  "note": "Records with an inconclusive call do not appear. Calls of active or inactive are those of the source. The call rests on the fitted dose curve; in most records, active means well fitted inhibition curve with a large enough effect; inconclusive means small, poorly fitted or top-dose-only effect; inactive means flat fitted curve, though single readings scatter.",
  "data": [
    {"target": "Lysine-specific demethylase 5B (Homo sapiens) (UniProt Q9UGL1)", "sequence (Q9UGL1 whole entry, looked up)": "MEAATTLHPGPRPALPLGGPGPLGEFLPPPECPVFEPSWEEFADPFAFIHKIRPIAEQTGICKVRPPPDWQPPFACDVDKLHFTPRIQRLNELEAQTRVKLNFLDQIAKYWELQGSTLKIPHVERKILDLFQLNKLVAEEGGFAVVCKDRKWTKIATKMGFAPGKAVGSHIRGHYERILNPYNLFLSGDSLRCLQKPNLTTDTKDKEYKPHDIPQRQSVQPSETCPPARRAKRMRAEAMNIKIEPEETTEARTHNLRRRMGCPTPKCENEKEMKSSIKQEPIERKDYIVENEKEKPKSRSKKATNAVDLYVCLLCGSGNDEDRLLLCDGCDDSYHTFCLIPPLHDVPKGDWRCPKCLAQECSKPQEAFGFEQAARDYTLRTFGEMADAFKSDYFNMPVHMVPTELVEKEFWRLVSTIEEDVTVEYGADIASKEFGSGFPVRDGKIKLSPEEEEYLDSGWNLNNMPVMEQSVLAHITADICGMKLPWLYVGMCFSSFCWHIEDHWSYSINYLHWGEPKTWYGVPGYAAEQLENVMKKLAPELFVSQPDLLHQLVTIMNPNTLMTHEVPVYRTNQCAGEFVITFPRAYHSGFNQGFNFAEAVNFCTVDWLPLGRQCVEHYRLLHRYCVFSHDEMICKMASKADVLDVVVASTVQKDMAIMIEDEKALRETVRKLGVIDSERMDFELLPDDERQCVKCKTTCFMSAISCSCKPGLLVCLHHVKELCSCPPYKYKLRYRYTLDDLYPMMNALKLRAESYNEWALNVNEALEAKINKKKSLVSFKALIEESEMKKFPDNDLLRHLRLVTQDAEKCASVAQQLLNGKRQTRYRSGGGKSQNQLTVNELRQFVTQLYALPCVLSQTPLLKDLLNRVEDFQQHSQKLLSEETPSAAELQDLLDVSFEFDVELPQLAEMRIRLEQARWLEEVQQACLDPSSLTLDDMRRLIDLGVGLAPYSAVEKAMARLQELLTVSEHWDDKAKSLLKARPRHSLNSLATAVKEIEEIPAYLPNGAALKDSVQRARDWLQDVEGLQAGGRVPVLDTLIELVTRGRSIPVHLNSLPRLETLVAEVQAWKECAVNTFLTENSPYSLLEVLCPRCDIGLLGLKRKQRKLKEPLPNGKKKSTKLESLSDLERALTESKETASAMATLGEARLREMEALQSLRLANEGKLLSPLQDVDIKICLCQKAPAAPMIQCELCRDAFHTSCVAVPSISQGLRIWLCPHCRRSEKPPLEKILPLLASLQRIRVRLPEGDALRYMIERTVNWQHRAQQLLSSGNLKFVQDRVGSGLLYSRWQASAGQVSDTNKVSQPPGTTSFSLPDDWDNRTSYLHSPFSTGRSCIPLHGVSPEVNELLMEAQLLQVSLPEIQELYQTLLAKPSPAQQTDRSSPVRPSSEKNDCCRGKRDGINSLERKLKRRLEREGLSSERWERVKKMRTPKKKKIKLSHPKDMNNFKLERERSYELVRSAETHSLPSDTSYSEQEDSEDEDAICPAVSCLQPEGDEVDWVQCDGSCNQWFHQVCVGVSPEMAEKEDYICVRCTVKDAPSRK", "experiment": "Optimization screen for KDM5B Histone Demethylases FDH coupled qHTS against the LOPAC library (AID 1347166)", "conditions": "KDM5B demethylation, FDH-coupled NADH fluorescence (FDH is formaldehyde dehydrogenase); series mostly up to 57.5 µM", "summary_of_the_method": "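KDM5BDeltaAP (200nM final) preincubated 10 min with compound, then 12.5uM H3K4Me3, 25uM a-ketoglutarate, ascorbate, Fe(II), NAD+ and FDH added; 50mM HEPES pH 7.5, 0.01% Tween-20. NADH fluorescence (340/450 nm) change over 30 min, room temperature.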", "values": [
      {"smiles": "Cc1cn([C@H]2C[C@H](N=[N+]=[N-])[C@@H](CO)O2)c(=O)[nH]c1=O", "outcome": "inactive"},
      {"smiles": "CC12CC3CC(C)(C1)CC(N)(C3)C2", "outcome": "inactive"},
      {"smiles": "CCOC(=O)C(C)(C)Oc1ccc(Cl)cc1", "outcome": "inactive"},
      {"smiles": "COc1ccc2c(c1)c(CC(=O)O)c(C)n2C(=O)c1ccc(Cl)cc1", "outcome": "inactive"},
      {"smiles": "CCCNCC(O)COc1ccccc1C(=O)CCc1ccccc1", "note": "(centres undefined)", "outcome": "inactive"},
      {"smiles": "Cc1cn([C@H]2C=C[C@@H](CO)O2)c(=O)[nH]c1=O", "outcome": "inactive"},
      {"smiles": "CCOC(=O)c1ncn2c1CN(C)C(=O)c1cc(F)ccc1-2", "outcome": "inactive"},
      {"smiles": "O=C1c2c(O)ccc(O)c2C(=O)c2c(NCCNCCO)ccc(NCCNCCO)c21", "outcome": "inactive"},
      {"smiles": "CN1C2CCC1CC(OC(=O)C(CO)c1ccccc1)C2", "note": "(centres undefined)", "outcome": "inactive"},
      {"smiles": "CN(C)CCC=C1c2ccccc2C=Cc2ccccc21", "outcome": "inactive"},
      {"smiles": "NS(=O)(=O)c1cc2c(cc1Cl)NCNS2(=O)=O", "outcome": "inactive"},
      {"smiles": "NC12CC3CC(CC(C3)C1)C2", "outcome": "inactive"},
      {"smiles": "CCc1cccc2c3c([nH]c12)C(CC)(CC(=O)O)OCC3", "note": "(centres undefined)", "outcome": "inactive"},
      {"smiles": "NCCCCCC(=O)O", "outcome": "inactive"},
      {"smiles": "Fc1ccc([C@@H]2CCNC[C@H]2COc2ccc3c(c2)OCO3)cc1", "outcome": "inactive"},
      {"smiles": "O=C1N(c2ccccc2)c2ccccc2C1(Cc1ccncc1)Cc1ccncc1", "outcome": "inactive"},
      {"smiles": "Clc1ccccc1C(c1ccccc1)(c1ccccc1)n1ccnc1", "outcome": "inactive"},
      {"smiles": "Nc1ccn([C@H]2CC[C@@H](CO)O2)c(=O)n1", "outcome": "inactive"},
      {"smiles": "Nc1nc2c(ncn2COC(CO)CO)c(=O)[nH]1", "outcome": "inactive"},
      {"smiles": "CN(C)c1nc(N(C)C)nc(N(C)C)n1", "outcome": "inactive"},
      {"smiles": "COC(=O)Nc1nc2ccc(C(=O)c3cccs3)cc2[nH]1", "outcome": "inactive"},
      {"smiles": "COc1cc2c(c(OC)c1OC)-c1ccc(OC)c(=O)cc1[C@@H](NC(C)=O)CC2", "outcome": "inactive"},
      {"smiles": "Cc1cc(C(C)(C)C)cc(C)c1CC1=NCCN1", "outcome": "inactive"},
      {"smiles": "CCC1(C)CC(=O)NC1=O", "note": "(centres undefined)", "outcome": "inactive"},
      {"smiles": "CN1CCC(=C2c3ccccc3C=Cc3ccccc32)CC1", "outcome": "inactive"},
      {"smiles": "CC(C)NCC(O)COc1ccc(CCOCC2CC2)cc1", "note": "(centres undefined)", "outcome": "inactive"},
      {"smiles": "CN(C)CCCN1c2ccccc2CCc2ccc(Cl)cc21", "outcome": "inactive"},
      {"smiles": "CC(C)(Oc1ccc(C2CC2(Cl)Cl)cc1)C(=O)O", "note": "(centres undefined)", "outcome": "inactive"},
      {"smiles": "COc1ccc(C2CNC(=O)C2)cc1OC1CCCC1", "note": "(centres undefined)", "outcome": "inactive"}
    ]}
  ]
}
